# Test results taken from PubChem BioAssay (EPA / NIEHS).
# Inconclusive results are not listed. Active and inactive are the calls of the source. How the source made its calls, unless noted: active means hit-call score of the fitted dose curve at least 0.9, where 1 is the maximum; inconclusive means response in the unintended direction; inactive means score below 0.9.
# Experiments:
# [1] = CEETOX_H295R_MTT_cell_viability: Viability Assessment in the CeeTox HT-H295R MTT Assay (AID 2283718; active means hit-call score of the fitted dose curve at least 0.9, where 1 is the maximum; inactive means score below 0.9)
# Procedure, shortened: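 Human H295R adrenal cells, prestimulated 48 h with 10 uM forskolin, were exposed 48 h to chemicals in 0.1% DMSO. Viability was measured in the same wells by MTT (0.5 mg/ml, 4 h, 37 C), absorbance 570/650 nm, as percent of controls.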
# [2] = Tanguay_ZF_120hpf_ActivityScore_legacy: (Legacy) Oregon State University Tanguay Lab 120 Hour Post-fertilization zebrafish Assay Score for Activity (AID 2283742);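 on AC50: dechorionated Tropical 5D wild-type zebrafish embryos held singly per well; static exposure from 6 hpf until 120 hpf at 28 °C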
# Procedure, shortened: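 Dechorionated Tropical 5D embryos, one per well from 6 hpf, statically exposed to 120 hpf at 28 °C in 0.64% DMSO. Mortality and malformations scored binary by brightfield microscopy; activity score combines 18 endpoints, fitted positively versus DMSO.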
# [3] = ACEA_AR_agonist_AUC_viability: ACEA Biosciences xCELLigence Real-Time Cell Analysis on Androgen Receptor Agonism for Viability (AID 2283775);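 on AC50: viability read 80 hours after compound addition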
# Procedure, shortened: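 Real-time impedance tracking of 22Rv1 growth, readings every 5 min for 5 h then hourly; area-under-curve viability endpoint at 80 hours, relative to DMSO. Compounds at eight concentrations, 1:4 steps, top 100 uM, n = 2.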
# [4] = ACEA_AR_antagonist_AUC_viability: ACEA Biosciences xCELLigence Real-Time Cell Analysis on Androgen Receptor Antagonism for Viability (AID 2283776);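 further: 22Rv1 human prostate cancer cells growing on impedance electrode plates; hits lower the growth signal relative to DMSO meaning cytotoxicity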
# Procedure, shortened: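 22Rv1 prostate cells, continuous dosing up to 100 uM final (0.5% DMSO max), duplicate plates. Growth measured by impedance; AUC at 80 h, loss of signal vs DMSO.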
# [5] = molecular target: Luciferin 4-monooxygenase (Photinus pyralis) (UniProt P08659); test: CCTE_Simmons_QuantiLum_inhib_2: CCTE's Firefly Luciferase Inhibition Assay, Simmons Lab (AID 2283767);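 on AC50: potency for inhibitors that lower luciferase luminescence relative to DMSO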
# Chain of Luciferin 4-monooxygenase (Photinus pyralis) (P08659 whole entry, looked up): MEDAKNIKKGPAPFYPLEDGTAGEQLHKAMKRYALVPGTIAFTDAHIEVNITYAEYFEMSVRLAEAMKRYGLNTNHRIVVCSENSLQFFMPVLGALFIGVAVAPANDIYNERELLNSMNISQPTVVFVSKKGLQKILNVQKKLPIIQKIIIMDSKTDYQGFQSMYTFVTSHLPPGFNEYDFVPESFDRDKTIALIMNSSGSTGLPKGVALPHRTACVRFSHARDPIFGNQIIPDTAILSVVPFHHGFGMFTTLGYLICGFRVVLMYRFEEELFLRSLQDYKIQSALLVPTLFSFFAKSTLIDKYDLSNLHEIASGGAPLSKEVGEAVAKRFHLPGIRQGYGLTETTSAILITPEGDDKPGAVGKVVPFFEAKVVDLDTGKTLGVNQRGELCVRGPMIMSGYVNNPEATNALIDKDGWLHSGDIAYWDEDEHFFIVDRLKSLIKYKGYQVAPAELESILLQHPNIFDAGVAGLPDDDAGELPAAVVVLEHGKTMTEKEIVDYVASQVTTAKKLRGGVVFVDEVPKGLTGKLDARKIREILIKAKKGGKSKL
# Procedure, shortened: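 Cell-free recombinant firefly luciferase (5 ng/well) in 200mM potassium phosphate with 1 mg/ml BSA, 30 min at 37C with 8 concentrations from 5 nM to 87.5 uM [final], 0.5% DMSO. Luminescence read after D-luciferin (150uM)/dATP (147uM) reagent injection, pH 7.8; triplicates.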
# [6] = system: frog Estrogen Receptor (ESR1), gene 398734; test: ATG_frER1_XSP1: Attagene TRANS-FACTORIAL Multi-Species (XSP1) HepG2 Assay for frog Estrogen Receptor (ESR1) (AID 2283777)
# Procedure, shortened: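 HepG2 cells transiently transfected with frog ER–GAL4 chimera and GAL4-UAS reporter, with 3 nM 6-alpha-fluorotestosterone present; 24 h dosing, reporter mRNA quantified by RT-PCR and capillary electrophoresis, gain of signal versus DMSO.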
# [7] = system: zebrafish Androgen Receptor (AR), gene 100005148; test: ATG_zfAR_XSP1: Attagene TRANS-FACTORIAL Multi-Species (XSP1) HepG2 Assay for zebrafish Androgen Receptor (AR) (AID 2283771)
# Procedure, shortened: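 HepG2 cells were transiently transfected with a zebrafish AR-GAL4 reporter system and partially stimulated with 3 nM 6-alpha-fluorotestosterone. Reporter mRNA was measured after 24 h dosing by RT-PCR with capillary electrophoresis, and gain-of-signal was fitted relative to DMSO.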
# [8] = molecular target: zebrafish Estrogen Receptor (ESR1), esr1 (gene 259252) (UniProt P57717); test: ATG_zfER1_XSP1: Attagene TRANS-FACTORIAL Multi-Species (XSP1) HepG2 Assay for zebrafish Estrogen Receptor (ESR1) (AID 2283772)
# Chain of zebrafish Estrogen Receptor (ESR1), esr1 (gene 259252) (P57717 whole entry, looked up, the tested form may be a part): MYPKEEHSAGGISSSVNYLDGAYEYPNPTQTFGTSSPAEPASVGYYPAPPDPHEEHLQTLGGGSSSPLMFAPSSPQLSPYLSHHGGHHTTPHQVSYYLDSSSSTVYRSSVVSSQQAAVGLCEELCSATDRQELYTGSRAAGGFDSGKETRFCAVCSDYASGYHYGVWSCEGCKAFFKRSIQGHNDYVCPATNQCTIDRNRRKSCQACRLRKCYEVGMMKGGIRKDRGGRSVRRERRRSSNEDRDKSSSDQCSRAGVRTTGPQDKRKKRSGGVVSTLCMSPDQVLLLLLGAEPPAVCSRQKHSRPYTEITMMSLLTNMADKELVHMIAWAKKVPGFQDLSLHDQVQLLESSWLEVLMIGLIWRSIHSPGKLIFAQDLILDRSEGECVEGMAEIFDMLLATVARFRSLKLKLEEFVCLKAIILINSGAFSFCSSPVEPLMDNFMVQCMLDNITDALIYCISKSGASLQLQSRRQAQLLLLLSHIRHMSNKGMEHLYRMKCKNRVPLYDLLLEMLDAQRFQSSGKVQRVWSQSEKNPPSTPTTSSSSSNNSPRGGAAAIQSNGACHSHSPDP
# Procedure, shortened: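 HepG2 cells transiently transfected with a GAL4-UAS reporter and chimeric zebrafish ER-Gal4, dosed 24 h with 3 nM 6-alpha-fluorotestosterone present. Reporter mRNA measured by RT-PCR and capillary electrophoresis; gain of signal versus DMSO.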
# [9] = system: zebrafish Estrogen Receptor (ESR2B), gene 317733; test: ATG_zfER2b_XSP1: Attagene TRANS-FACTORIAL Multi-Species (XSP1) HepG2 Assay for zebrafish Estrogen Receptor (ESR2B) (AID 2283773)
# Procedure, shortened: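 HepG2 cells transiently transfected with GAL4-UAS reporter units for chimeric zebrafish ER2b-Gal4, with 3 nM 6-alpha-fluorotestosterone present; reporter mRNA measured 24 h after dosing by RT-PCR and capillary electrophoresis, gain versus DMSO.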
# [10] = system: frog Estrogen Receptor (ESR2), gene 100174814; test: ATG_frER2_XSP1: Attagene TRANS-FACTORIAL Multi-Species (XSP1) HepG2 Assay for frog Estrogen Receptor (ESR2) (AID 2283774)
# Procedure, shortened: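 HepG2 cells transiently transfected with GAL4-UAS reporter units expressing chimeric frog ER-Gal4; 3 nM 6-alpha-fluorotestosterone present. After 24 h dosing, reporter mRNA quantified by RT-PCR and capillary electrophoresis; gain-of-signal fitted relative to DMSO.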
smiles,measurement,setting,value
CCCCCCCCCCCCCCCS(=O)(=O)Oc1ccccc1,outcome,[1],inactive
same,outcome,[2],inactive
same,outcome,[3],inactive
same,outcome,[4],inactive
c1ccc2cc3c(ccc4ccccc43)cc2c1,outcome,[1],inactive
same,outcome,[2],inactive
same,AC50,[5],17.3 µM (active)
Oc1cc2ccccc2c2ccccc12,AC50,[2],31.4 µM (active)
same,AC50,[5],30.1 µM (active)
same,AC50,[3],18.1 µM (active)
same,AC50,[4],10.7 µM (active)
CC(C)(C)c1cccc(C(C)(C)C)c1O,outcome,[2],inactive
same,outcome,[5],inactive
same,outcome,[3],inactive
same,outcome,[4],inactive
COCC(C)O (stereo not given),outcome,[2],inactive
same,outcome,[3],inactive
same,outcome,[4],inactive
CCCCCCC(=O)O,outcome,[2],inactive
same,outcome,[4],inactive
OC1CCCCC1,outcome,[2],inactive
same,outcome,[3],inactive
same,outcome,[4],inactive
CCCCCCCC(=O)O,outcome,[2],inactive
same,outcome,[3],inactive
same,outcome,[4],inactive
OCCC(F)(F)C(F)(F)C(F)(F)C(F)(F)C(F)(F)C(F)(F)F,outcome,[2],inactive
same,outcome,[3],inactive
C=C(C)C(=O)OCCC(F)(F)C(F)(F)C(F)(F)C(F)(F)C(F)(F)C(F)(F)F,outcome,[2],inactive
same,outcome,[3],inactive
same,outcome,[4],inactive
NC(=O)N1C(=O)C(C(=O)c2cc(Cl)cs2)c2cc(F)c(Cl)cc21 (stereo not given),AC50,[2],2.88 µM (active)
same,outcome,[3],inactive
same,outcome,[4],inactive
CC(C)(C)CC(C)(C)c1ccc(O)c(-n2nc3ccccc3n2)c1,outcome,[2],inactive
same,AC50,[3],90.1 µM (active)
same,AC50,[4],82.8 µM (active)
Cc1cc(C)c(O)c(C)c1,outcome,[2],inactive
same,outcome,[5],inactive
same,outcome,[3],inactive
same,outcome,[4],inactive
CC(O)C(=O)O (stereo not given),outcome,[3],inactive
CCOC(=O)CC(O)(CC(=O)OCC)C(=O)OCC,outcome,[2],inactive
same,outcome,[3],inactive
same,outcome,[4],inactive
CCCCC(CC)COC(=O)CCCCC(=O)OCC(CC)CCCC (stereo not given),outcome,[2],inactive
same,outcome,[3],inactive
same,outcome,[4],inactive
Cc1ccc(S(=O)(=O)O)c(C)c1,outcome,[3],inactive
same,outcome,[4],inactive
CCCCCCCCCCCCCC[N+](C)(C)C,outcome,[5],inactive
same,AC50,[3],4.73 µM (active)
same,AC50,[4],6.52 µM (active)
Cc1oc(-c2ccccc2)nc1CCOc1ccc(C[C@H](Nc2ccccc2C(=O)c2ccccc2)C(=O)O)cc1,AC50,[2],33.2 µM (active)
same,outcome,[5],inactive
same,AC50,[3],14 µM (active)
same,AC50,[4],14.4 µM (active)
same,outcome,[6],inactive
CC(C)CCCCCCOC(=O)CCCCC(=O)OCCCCCCC(C)C,outcome,[2],inactive
same,outcome,[3],inactive
same,outcome,[4],inactive
CCC(C)(C)C1CCC(O)CC1 (stereo not given),outcome,[2],inactive
same,outcome,[7],inactive
same,outcome,[8],inactive
same,AC50,[9],10 µM (active)
same,outcome,[10],inactive
same,outcome,[3],inactive
same,outcome,[4],inactive
same,outcome,[6],inactive
ClC1=C(Cl)C(Cl)(Cl)C(Cl)=C1Cl,outcome,[2],inactive
same,AC50,[3],74.8 µM (active)
same,AC50,[4],68 µM (active)
CCCCC(CC)COC(=O)CCCCC(=O)OCc1ccccc1 (stereo not given),outcome,[2],inactive
same,outcome,[3],inactive
same,outcome,[4],inactive
CCCCCCCCOC(=O)CCCCCCCCC(=O)OCCCCCCCC,outcome,[2],inactive
same,outcome,[3],inactive
same,outcome,[4],inactive
CC[C@H](C)[C@@H](C(=O)O)n1sc2ccccc2c1=O,outcome,[2],inactive
same,outcome,[4],inactive
OC1CCC(C2CCCCC2)CC1 (stereo not given),outcome,[2],inactive
same,AC50,[3],81.3 µM (active)
same,AC50,[4],50 µM (active)
CCCCCCCCCCCCN1CCCC1=O,AC50,[2],45.8 µM (active)
same,AC50,[5],31.1 µM (active)
same,AC50,[3],50 µM (active)
same,AC50,[4],75.5 µM (active)
O=C(/C=C/c1ccc(O)cc1)CC(=O)/C=C/c1ccc(O)cc1,AC50,[3],62.8 µM (active)
same,AC50,[4],28.4 µM (active)
CC(=O)NC1(c2cccc(F)c2)CCN(CC[C@@]2(c3ccc(Cl)c(Cl)c3)CN(c3ccccc3)C(=O)CO2)CC1,outcome,[2],inactive
same,AC50,[3],41.5 µM (active)
same,AC50,[4],41.5 µM (active)
O=C1OC2(c3ccccc31)c1cc(Br)c(O)c(Br)c1Oc1c2cc(Br)c(O)c1Br,outcome,[3],inactive
CC(=O)CC(C)(C)O,outcome,[2],inactive
same,outcome,[3],inactive
same,outcome,[4],inactive
COc1cc(CCC(=O)CC(=O)CCc2ccc(O)c(OC)c2)ccc1O,AC50,[3],68.5 µM (active)
same,AC50,[4],61.8 µM (active)
COCC(C)OCC(C)O (stereo not given),outcome,[2],inactive
same,outcome,[3],inactive
CC(C)(C)c1ccc(O)c(C(C)(C)C)c1,AC50,[2],0.00448 µM (active)
same,outcome,[5],inactive
same,AC50,[3],17.4 µM (active)
same,AC50,[4],21 µM (active)
CCCCOCCO,outcome,[2],inactive
same,outcome,[3],inactive
same,outcome,[4],inactive
OCCC(F)(F)C(F)(F)C(F)(F)C(F)(F)C(F)(F)C(F)(F)C(F)(F)C(F)(F)F,outcome,[2],inactive
same,outcome,[3],inactive
same,outcome,[4],inactive
